# Assay outcomes from PubChem BioAssay.
# This is a sample that favours compounds with a hit; in the whole collection about 2.4% have one here.
# UHRF1 binding – UHRF1 methyl-DNA binding inhibition. UHRF1 binding to methylated oligo, TR-FRET. inhibition, % at 4.4 µM. 370,000 compounds, 0.75% hits;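 also: UHRF1 SRA domain binding a hemimethylated CpG hairpin DNA probe; 0% = median of test compound wells and 100% = reference inhibitor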
# MBD2 DNA inh – blocks human MBD2 binding to methylated DNA; TR-FRET, MBD2 binding to methylated oligonucleotide; AID 686964; inhibition, % at 4.4 µM; Q9UBB5; 370,000 compounds, 0.31% hits; in the data active = inhibition above about 13%
# PLCg1 inh – inhibitors of human phospholipase C gamma1 | P19174 | purified PLC-gamma1, fluorogenic substrate, fluorescence | inhibition, % at 12.2 µM | 370,000 compounds, 0.84% hits | AID 720700; in the data active = inhibition above about 9.5%
# Target sequence (P19174 whole entry, looked up): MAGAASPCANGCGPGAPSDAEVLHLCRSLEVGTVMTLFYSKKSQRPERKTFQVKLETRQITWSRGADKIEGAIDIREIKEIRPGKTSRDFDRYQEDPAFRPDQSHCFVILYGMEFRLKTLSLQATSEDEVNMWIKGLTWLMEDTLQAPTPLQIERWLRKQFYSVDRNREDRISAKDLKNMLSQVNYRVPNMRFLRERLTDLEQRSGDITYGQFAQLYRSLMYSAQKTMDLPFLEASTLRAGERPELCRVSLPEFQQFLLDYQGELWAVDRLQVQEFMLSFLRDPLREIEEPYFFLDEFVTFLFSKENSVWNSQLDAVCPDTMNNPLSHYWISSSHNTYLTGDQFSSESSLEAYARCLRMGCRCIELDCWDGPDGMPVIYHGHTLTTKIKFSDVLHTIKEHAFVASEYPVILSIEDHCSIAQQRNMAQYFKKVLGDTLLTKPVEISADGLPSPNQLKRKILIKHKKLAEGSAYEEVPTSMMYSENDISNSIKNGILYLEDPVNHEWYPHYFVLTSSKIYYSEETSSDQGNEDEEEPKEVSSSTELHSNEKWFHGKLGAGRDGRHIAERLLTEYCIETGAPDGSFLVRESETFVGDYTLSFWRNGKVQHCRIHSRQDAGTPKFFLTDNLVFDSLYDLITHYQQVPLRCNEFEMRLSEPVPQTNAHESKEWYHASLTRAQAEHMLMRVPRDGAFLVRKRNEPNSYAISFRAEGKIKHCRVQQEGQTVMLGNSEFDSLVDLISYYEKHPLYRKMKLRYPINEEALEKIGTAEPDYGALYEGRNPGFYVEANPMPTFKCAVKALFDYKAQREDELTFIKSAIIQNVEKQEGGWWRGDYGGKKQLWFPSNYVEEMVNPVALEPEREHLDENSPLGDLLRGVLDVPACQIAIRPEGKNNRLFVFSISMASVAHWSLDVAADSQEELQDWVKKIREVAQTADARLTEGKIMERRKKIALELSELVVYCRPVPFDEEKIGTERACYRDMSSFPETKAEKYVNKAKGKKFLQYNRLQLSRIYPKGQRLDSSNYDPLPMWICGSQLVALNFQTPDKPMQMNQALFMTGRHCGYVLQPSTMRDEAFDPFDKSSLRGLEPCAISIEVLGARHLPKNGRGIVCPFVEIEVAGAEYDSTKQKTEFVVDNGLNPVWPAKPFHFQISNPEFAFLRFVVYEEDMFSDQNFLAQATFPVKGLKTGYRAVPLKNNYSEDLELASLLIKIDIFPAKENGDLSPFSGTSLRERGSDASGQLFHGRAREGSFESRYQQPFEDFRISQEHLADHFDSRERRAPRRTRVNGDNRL
# PLCb3 inh – blocks human PLC-beta3 enzyme activity | Q01970 | Purified PLC-beta3, fluorogenic substrate, fluorescence | inhibition, % at 12.2 µM | 370,000 compounds, 0.18% hits; in the data active = inhibition above about 11%;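 also: 0% = median of compound wells on plate and 100% = full blocker control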
# LEDGF integ inh – blocks HIV-1 LEDGF/p75-dependent DNA integration | TR-FRET IN-LEDGF/p75 DNA integration, Eu/Cy5 | inhibition, % at 3.7 µM | 370,000 compounds, 0.64% hits;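 active = inhibition above the screen-wide mean plus 3 SD, cut at about 13% in these data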;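 also: signal is the Cy5 over europium emission ratio at 671 and 618 nm; 0% = plate median of compound wells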
# UHRF1 DNA bind – counter-screen for MBD2 inhibitors: human UHRF1 methylated DNA binding inhibitors. shares compounds with MBD2 DNA inh. UHRF1 binding to methylated oligonucleotide, TR-FRET. inhibition, % at 4.4 µM. 1,000 compounds, 25% hits;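 also: UHRF1 SRA domain binding a labeled hemimethylated CpG hairpin DNA; 0% = vehicle only and 100% = reference inhibitor with vehicle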
# MBD2 confirm – confirmation of human MBD2-DBD methylated oligonucleotide binding inhibitors; shares compounds with MBD2 DNA inh; TR-FRET MBD2-DBD binding to methylated oligonucleotide; inhibition, % at 4.4 µM; 1,000 compounds, 26% hits; in the data active = inhibition above about 14%
# * hit, by the source's call; / = not tested or not shown. Rule as the data show it, unless noted: active = inhibition above about 21%; inactive = the rest.
SMILES,UHRF1 binding,MBD2 DNA inh,PLCg1 inh,PLCb3 inh,LEDGF integ inh,UHRF1 DNA bind,MBD2 confirm
COc1ccc(CNC(=O)CSc2nnc3c(n2)[nH]c2ccc(OC)cc23)cc1,-1,-5,1,-3,5,/,/
COC(=O)[C@]12C[C@H](CC(=O)NCCCN3CCCC3=O)C(=O)N(CCc3ccc(OC)c(OC)c3)C1=C[C@H](C(C)(C)C)O[C@@H]2C,5,1,5,0,2,/,/
CN1C2=N[C@@H](c3ccccc3)CC(=O)N2/C(=C\c2ccccc2)[C@H]1c1ccccc1,31*,22*,5,1,12,9,8
CCN(CC)C(=O)c1cc2c(=O)c3cc(F)ccc3oc2nc1C,1,19*,-9,-11,2,5,5
COc1ccccc1OCc1ccc(C(=O)N(C)C)o1,1,-2,-2,0,1,/,/
CCOC(=O)c1c(NC(=O)C2CC2)sc2c1CC(C)(C)OC2,0,1,2,3,1,/,/
CC(C)(C)c1ccc(CC(=O)N2CCC2(C)C(=O)NS(=O)(=O)c2cccc(OC(F)F)c2)cc1 (stereo not drawn),-1,-3,-6,-3,0,/,/
C=CCOC(=O)C1=C(C)N=c2sc(=C3C(=O)N(CC(=O)O)c4ccccc43)c(=O)n2C1c1ccc(OC)cc1 (stereo not drawn),0,2,-1,-2,0,/,/
NC(=O)c1ccc(NC(=O)COC(=O)/C=C/c2ccc(Br)o2)cc1,53*,27*,-8,-20,22*,34*,22*
CCCCCCSc1ccc([C@H]2N[C@@](Cc3ccccc3)(C(=O)OC)[C@H]3C(=O)N(C)C(=O)[C@@H]23)cc1,20,14*,4,1,8,7,2
CCn1nnnc1SCC(=O)Nc1ccc2c(c1)OCO2,2,-3,2,2,1,/,/
Cc1[nH]c2ccccc2c1CCN(Cc1cccs1)C(=O)Nc1cccc2c1OCO2,0,1,2,0,-1,/,/
CC(C)C[C@@H](CN1CCC[C@H]1CN1C(=O)C(=O)NC[C@@H]1Cc1ccc(O)cc1)N1C[C@H](Cc2ccccc2)N(CCc2ccccc2)C(=O)C1=O,4,1,-3,3,0,/,/
Cc1ccccc1C(=O)N1CCC(Oc2cccnc2)CC1,0,-2,1,-3,-4,/,/
CCN1CCN(C(=O)Nc2ccccc2OC)CC1,-1,14*,0,-2,1,3,2
C/C(=N\OC(=O)c1ccc(Cl)cc1)c1nccs1,-1,1,4,1,3,/,/
O=C(CNS(=O)(=O)c1ccc(Br)s1)N1CCN(c2ccccn2)CC1,-1,0,-2,1,-1,/,/
O=C(CSc1nnc(-c2ccccc2)n1-c1ccc(Cl)cc1)Nc1ccccc1-c1ccccc1,1,-2,9,3,5,/,/
CCCCn1c(NC(=O)c2ccccc2)c(C#N)c2nc3ccccc3nc21,18,24*,0,-52,6,-1,17*
COc1nc(N)c(S(=O)(=O)c2ccccc2C)cc1C#N,-2,2,-3,-7,3,/,/
Cc1ccc(F)cc1C(=O)N(Cc1ccccn1)CC1CCCO1 (stereo not drawn),-1,6,0,3,0,/,/
Cc1nn(CCc2n[nH]c(=S)n2-c2ccc(F)cc2)c(C)c1[N+](=O)[O-],0,73*,-1,-2,-2,8,2
Cc1ncc(CO)c2c1Oc1nc(-c3ccccc3)nc(SCC(=O)Nc3cccc(O)c3)c1C2,-2,0,-4,-2,8,/,/
COC(=O)C1CN(C2CCCC2)CCS(=O)(=O)N1Cc1ccc(F)cc1 (stereo not drawn),-2,3,2,2,0,/,/
O=C(NCCCN1CCCC1=O)Nc1ccc(Cl)cc1,1,14*,5,5,2,5,3
SMILES,UHRF1 binding,MBD2 DNA inh,PLCg1 inh,PLCb3 inh,LEDGF integ inh,UHRF1 DNA bind,MBD2 confirm
COC(=O)[C@H]1C[C@@]2(N3CCCCC3)c3ccccc3N(S(=O)(=O)c3ccccc3)[C@H]2N1,-1,0,1,3,1,/,/
Cc1cc(C=O)c(C)n1-c1cc(C(=O)O)cc(C(=O)O)c1,49*,14*,-15,-23,13,39*,11
CCN(c1ccccc1)S(=O)(=O)c1cc(C(=O)O)ccc1C,60*,25*,6,7,9,51*,27*
O=c1[nH]c(=S)[nH]c2c1C(c1ccc(Br)cc1)c1c([nH]c(=S)[nH]c1=O)O2,107*,105*,24*,-4,83*,104*,88*
O=C(NCCc1c[nH]c2ccccc12)OCc1cn(-c2ccc(F)cc2)nn1,7,10,2,-6,-6,/,/
Cc1ccc(C(=O)N(C)[C@H]2C[C@H]3c4[nH]c5c(-c6cccc(C)c6)cccc5c4CCN3C[C@H]2[C@H](C)O)cc1,-4,0,-77,-84,-5,/,/
O=C(Cn1cc(COc2cccc([N+](=O)[O-])c2)nn1)c1ccc(O)cc1,21*,13*,2,-1,6,11,9
COc1ccc(Cn2c(=O)[nH]c3cc(OC)c(OC)cc3c2=O)cc1,31*,17*,-1,-7,1,6,3
Cc1ccc2cccc(OCC(=O)Nc3cccc(S(=O)(=O)N4CCCC4)c3)c2n1,19,17*,-2,-14,-3,-2,2
CCOc1cc(N2CCOCC2)c(OCC)cc1NC(=O)COC(=O)c1cc(C)oc1C,4,15*,3,2,-6,13,3
O=C(O)c1ccc(-n2cccc2/C=N\NC(=O)c2cc3cc(Br)ccc3o2)cc1,62*,33*,-256,-332,7,66*,41*
O=C(Nc1cccnc1)C1(c2ccccc2)CCCC1,23*,16*,1,0,3,6,2
CC(C)OP(=O)(c1ccc(N(C)C)cc1)C(O)c1ccccc1F (stereo not drawn),2,3,-2,0,-2,/,/
CCOC(=O)[C@]12CCC=C1N(Cc1ccco1)C(=O)[C@H](CC(=O)N1CCC(c3ccccc3)CC1)C2,10,15*,3,-10,-1,7,10
Cc1ccc(Br)cc1S(=O)(=O)Nc1cccnc1,36*,18*,2,-5,11,2,4
Clc1ccc2c(c1)-c1ccccc1C1=NCCN12,-3,22*,-24,-41,-5,2,42*
Cc1ccccc1Nc1nnc(SCc2cc(=O)n3ccsc3n2)s1,-3,-4,-13,-17,3,/,/
COC(=O)c1ccc2c(=O)n(CCCCCC(=O)NCc3ccc4c(c3)OCO4)c(=O)[nH]c2c1,1,1,-3,-5,3,/,/
COc1ccc(-n2c(SCC(=O)Nc3ccc4cn[nH]c4c3)nnc2-c2ccccc2)cc1,-3,-1,0,0,1,/,/
